Measurements published in ChEMBL document CHEMBL1961873, “Compounds: GSK PKIS; Assays: Nanosyn kinase panel” (2012).

How the values were obtained:
[1] = molecular target: Tyrosine-protein kinase receptor UFO (Homo sapiens) (UniProt P30530); conditions: at 1 µM
[2] = molecular target: Tyrosine-protein kinase Blk (Homo sapiens) (UniProt P51451); conditions: at 0.1 µM
[3] = molecular target: Tyrosine-protein kinase Blk (Homo sapiens) (UniProt P51451); conditions: at 1 µM
[4] = molecular target: T1, Cytoplasmic tyrosine-protein kinase BMX (Homo sapiens) (UniProt P51813); conditions: at 0.1 µM
T1 sequence (whole entry): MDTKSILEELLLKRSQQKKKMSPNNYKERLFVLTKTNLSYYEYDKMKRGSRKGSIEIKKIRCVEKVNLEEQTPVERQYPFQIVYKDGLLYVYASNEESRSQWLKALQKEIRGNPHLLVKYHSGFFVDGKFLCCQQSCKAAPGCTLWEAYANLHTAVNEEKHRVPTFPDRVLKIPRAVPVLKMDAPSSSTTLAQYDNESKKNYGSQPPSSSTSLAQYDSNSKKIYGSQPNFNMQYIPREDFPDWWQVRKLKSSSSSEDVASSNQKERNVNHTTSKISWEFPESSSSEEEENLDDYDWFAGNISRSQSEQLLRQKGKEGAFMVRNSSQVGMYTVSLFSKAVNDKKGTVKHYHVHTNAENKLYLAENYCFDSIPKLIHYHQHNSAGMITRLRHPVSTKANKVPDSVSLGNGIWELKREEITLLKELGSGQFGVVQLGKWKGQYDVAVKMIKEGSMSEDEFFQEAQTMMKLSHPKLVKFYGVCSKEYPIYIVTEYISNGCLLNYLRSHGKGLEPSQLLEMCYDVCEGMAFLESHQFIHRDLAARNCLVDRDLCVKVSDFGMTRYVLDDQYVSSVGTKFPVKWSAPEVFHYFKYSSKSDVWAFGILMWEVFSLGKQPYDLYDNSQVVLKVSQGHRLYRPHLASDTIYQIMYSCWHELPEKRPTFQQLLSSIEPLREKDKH

[5] = molecular target: T1, Cytoplasmic tyrosine-protein kinase BMX (Homo sapiens); conditions: at 1 µM
[6] = molecular target: Protein-tyrosine kinase 6 (Homo sapiens) (UniProt Q13882); conditions: at 0.1 µM
Sequence of Protein-tyrosine kinase 6 (Homo sapiens) (Q13882 whole entry, looked up): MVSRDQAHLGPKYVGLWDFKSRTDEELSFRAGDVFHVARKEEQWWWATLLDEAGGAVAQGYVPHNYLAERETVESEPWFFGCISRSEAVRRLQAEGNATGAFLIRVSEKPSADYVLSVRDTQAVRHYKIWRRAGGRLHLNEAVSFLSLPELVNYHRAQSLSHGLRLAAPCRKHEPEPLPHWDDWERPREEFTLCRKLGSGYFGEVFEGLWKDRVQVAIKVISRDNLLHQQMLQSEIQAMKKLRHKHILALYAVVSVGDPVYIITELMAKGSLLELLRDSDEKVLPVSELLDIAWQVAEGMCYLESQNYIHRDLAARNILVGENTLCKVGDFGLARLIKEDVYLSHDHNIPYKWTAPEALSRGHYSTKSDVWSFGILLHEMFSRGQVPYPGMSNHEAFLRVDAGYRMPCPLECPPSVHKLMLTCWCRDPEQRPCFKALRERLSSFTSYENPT

[7] = molecular target: Protein-tyrosine kinase 6 (Homo sapiens) (UniProt Q13882); conditions: at 1 µM
[8] = molecular target: Tyrosine-protein kinase BTK (Homo sapiens) (UniProt Q06187); conditions: at 0.1 µM
Sequence of Tyrosine-protein kinase BTK (Homo sapiens) (Q06187 whole entry): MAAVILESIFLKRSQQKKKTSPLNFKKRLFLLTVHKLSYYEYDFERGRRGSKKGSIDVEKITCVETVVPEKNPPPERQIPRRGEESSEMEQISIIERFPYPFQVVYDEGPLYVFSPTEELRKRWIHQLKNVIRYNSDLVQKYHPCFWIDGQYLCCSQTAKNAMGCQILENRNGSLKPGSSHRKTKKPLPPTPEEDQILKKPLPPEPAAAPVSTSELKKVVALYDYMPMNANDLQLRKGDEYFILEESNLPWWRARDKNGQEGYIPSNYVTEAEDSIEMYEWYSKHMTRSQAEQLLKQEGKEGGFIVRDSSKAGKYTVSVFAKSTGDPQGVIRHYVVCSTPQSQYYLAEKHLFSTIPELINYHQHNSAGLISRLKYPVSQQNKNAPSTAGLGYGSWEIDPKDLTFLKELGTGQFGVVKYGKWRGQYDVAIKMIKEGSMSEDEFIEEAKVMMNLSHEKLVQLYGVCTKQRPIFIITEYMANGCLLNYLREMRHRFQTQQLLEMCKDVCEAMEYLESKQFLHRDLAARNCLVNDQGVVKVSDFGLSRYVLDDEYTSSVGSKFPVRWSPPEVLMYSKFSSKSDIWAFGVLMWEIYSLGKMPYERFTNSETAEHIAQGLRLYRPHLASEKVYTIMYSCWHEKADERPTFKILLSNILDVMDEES

[9] = molecular target: Tyrosine-protein kinase BTK (Homo sapiens) (UniProt Q06187); conditions: at 1 µM
[10] = molecular target: Tyrosine-protein kinase CSK (Homo sapiens) (UniProt P41240); conditions: at 0.1 µM;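 note: value given is the averaged percent inhibition of CSK kinase activity, from the GSK PKIS kinase inhibitor set screening panel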
Sequence of Tyrosine-protein kinase CSK (Homo sapiens) (P41240 2-450 limits assumed): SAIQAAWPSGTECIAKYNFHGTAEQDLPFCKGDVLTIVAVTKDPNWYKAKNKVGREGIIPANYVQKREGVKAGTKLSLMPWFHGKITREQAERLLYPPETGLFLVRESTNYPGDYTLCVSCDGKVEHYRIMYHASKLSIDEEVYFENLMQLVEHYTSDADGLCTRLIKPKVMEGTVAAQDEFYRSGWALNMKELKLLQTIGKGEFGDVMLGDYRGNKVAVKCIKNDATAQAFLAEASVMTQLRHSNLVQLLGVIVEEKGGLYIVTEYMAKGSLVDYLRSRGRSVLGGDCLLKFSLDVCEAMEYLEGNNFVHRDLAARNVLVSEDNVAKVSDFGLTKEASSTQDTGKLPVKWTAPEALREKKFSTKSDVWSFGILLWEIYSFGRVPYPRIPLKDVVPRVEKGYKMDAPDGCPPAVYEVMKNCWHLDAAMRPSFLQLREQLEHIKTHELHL

Sequence of Tyrosine-protein kinase Blk (Homo sapiens) (P51451 2-505 limits assumed): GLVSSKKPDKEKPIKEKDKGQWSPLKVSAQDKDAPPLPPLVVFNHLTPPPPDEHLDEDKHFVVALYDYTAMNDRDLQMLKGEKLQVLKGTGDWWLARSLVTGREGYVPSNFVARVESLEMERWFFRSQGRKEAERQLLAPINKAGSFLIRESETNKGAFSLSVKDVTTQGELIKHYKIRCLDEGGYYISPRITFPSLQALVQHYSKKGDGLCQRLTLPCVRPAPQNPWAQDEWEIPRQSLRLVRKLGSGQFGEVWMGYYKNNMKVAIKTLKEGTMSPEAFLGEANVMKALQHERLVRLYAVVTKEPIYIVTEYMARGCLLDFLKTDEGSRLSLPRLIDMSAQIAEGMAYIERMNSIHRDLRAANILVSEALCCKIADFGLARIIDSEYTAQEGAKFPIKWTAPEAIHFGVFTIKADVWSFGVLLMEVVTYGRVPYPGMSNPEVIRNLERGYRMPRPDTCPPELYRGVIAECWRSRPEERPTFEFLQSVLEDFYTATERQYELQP
Sequence of Tyrosine-protein kinase receptor UFO (Homo sapiens) (P30530 whole entry): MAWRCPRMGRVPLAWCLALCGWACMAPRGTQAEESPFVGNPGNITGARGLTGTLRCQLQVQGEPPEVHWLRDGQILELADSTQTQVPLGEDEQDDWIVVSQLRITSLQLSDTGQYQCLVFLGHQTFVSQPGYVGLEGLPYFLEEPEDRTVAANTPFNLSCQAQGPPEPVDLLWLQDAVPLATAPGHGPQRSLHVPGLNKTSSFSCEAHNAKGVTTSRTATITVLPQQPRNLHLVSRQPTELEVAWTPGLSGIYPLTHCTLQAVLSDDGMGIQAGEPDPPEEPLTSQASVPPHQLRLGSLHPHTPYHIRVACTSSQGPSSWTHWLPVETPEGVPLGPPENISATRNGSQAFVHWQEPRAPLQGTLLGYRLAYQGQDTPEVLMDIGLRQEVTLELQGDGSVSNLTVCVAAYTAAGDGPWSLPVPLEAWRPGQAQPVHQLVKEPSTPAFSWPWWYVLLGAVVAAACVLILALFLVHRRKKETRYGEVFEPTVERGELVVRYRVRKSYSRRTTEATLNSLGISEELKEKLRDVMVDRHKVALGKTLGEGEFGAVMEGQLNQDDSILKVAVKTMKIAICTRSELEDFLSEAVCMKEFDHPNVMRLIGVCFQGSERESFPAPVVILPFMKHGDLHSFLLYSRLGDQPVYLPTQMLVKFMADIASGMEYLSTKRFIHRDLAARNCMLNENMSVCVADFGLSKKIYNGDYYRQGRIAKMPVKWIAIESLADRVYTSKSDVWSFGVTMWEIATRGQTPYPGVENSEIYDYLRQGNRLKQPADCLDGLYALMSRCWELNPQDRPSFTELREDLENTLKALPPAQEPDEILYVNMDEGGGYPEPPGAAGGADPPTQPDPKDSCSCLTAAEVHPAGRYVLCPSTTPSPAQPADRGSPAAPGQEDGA

| SMILES | inhibition [1] [%] | inhibition [2] [%] | inhibition [3] [%] | inhibition [4] [%] | inhibition [5] [%] | inhibition [6] [%] | inhibition [7] [%] | inhibition [8] [%] | inhibition [9] [%] | inhibition [10] [%] |
| --- | --- | --- | --- | --- | --- | --- | --- | --- | --- | --- |
| COc1cc2c(cc1Nc1nc(Nc3ccsc3C(N)=O)c3cc[nH]c3n1)N(C(=O)CN(C)C)CCC2(C)C | 85.5 | 3.19 | 6.26 | 3.79 | 5.73 | 5.95 | 19.2 | 0.08 | 1.1 | 2.59 |
| COc1cc(Nc2nccc(Nc3ccc4c(C)n[nH]c4c3)n2)cc(OC)c1OC | 1.16 | 12.7 | 69.3 | 17.5 | 64.8 | 11.1 | 55.4 | 7.82 | 34.9 | 21 |
| Cc1cccc2c1NC(=O)/C2=N\Nc1ccc(S(N)(=O)=O)cc1 | -0.34 | 1.72 | 5.96 | -0.08 | 2.79 | 0.03 | 1.67 | 1.48 | 1.48 | 3.78 |
| Nc1ncc(-c2cccc(S(N)(=O)=O)c2)c2scc(-c3ccc(F)c(Cl)c3)c12 | -2.44 | 5.6 | 28.2 | 14.5 | 56.5 | 7.08 | 47.5 | 3.15 | 25.1 | 23.1 |
| Fc1ccc(-c2cc(-c3c[nH]nc3-c3ccccn3)ccn2)cc1 | -8.99 | 2.97 | 2.43 | -2.56 | 3.99 | 5.01 | 7.81 | 0.31 | -1.93 | 5.1 |
| COc1cc2ncn(-c3cc(OCc4ccccc4C(F)(F)F)c(C(=O)N(C)C)s3)c2cc1OC | 1.68 | 0.87 | 7.34 | 3.03 | 3.07 | -0.28 | -0.8 | -1.28 | -0.85 | -1.4 |
| COC(=O)Nc1nc2ccc(Oc3ccc(NC(=O)Nc4cccc(Cl)c4)cc3)cc2[nH]1 | 6.96 | 0.1 | 1.79 | 1.98 | 1.28 | 0.55 | -0.38 | 0.06 | -0.37 | 1.23 |
| CN(C)CCOc1ccc(-c2nc(-c3ccncc3)c(-c3ccc4c(c3)CC/C4=N\O)[nH]2)cc1 | -4.92 | 2.07 | 6.18 | 2.12 | 3.36 | 4.89 | 12.4 | 0.76 | 1.19 | 6.25 |
| CC(C)(CO)CNC(=O)c1ccc2c(c1)/C(=N/Nc1ccc(S(N)(=O)=O)cc1)C(=O)N2 | 6.57 | -0.9 | 10.8 | -1.83 | 0.67 | -2.27 | -0.34 | 0.27 | -2.23 | 0.77 |
| CCn1c(-c2nonc2N)nc2cnc(Oc3cccc(NC(=O)c4ccc(N(C)C)cc4)c3)cc21 | -3.3 | 0.9 | 2.27 | 1.63 | 1.66 | -0.08 | -0.57 | -0.86 | -0.69 | 2.19 |
| COC(=O)c1sc(-n2cnc3cc(OC)c(OC)cc32)cc1OCc1ccccc1C(F)(F)F | -2.03 | 3.54 | 22.4 | 3.04 | 6.66 | 2.66 | 4.35 | -0.65 | 1.6 | 1.76 |
| COc1ccc(CNC(=O)c2ccc(-c3cc(-c4nnc(C)o4)ccc3C)cc2)cc1 | 2.74 | 2.54 | 0.87 | -0.31 | 0.63 | 0.56 | 4.1 | 0.04 | 2.36 | 3.65 |
| Fc1cccc(COc2ccc(Nc3ncnc4sc(-c5ccco5)cc34)cc2Cl)c1 | -6.25 | 4 | 3.74 | 2.98 | 2.36 | 3.39 | 3.91 | -1.13 | 1.35 | -0.1 |
| FC(F)(F)c1cccc(-c2nn3ncccc3c2-c2ccnc(Nc3ccc4c(c3)OCCO4)n2)c1 | -1.04 | 4.81 | 45.5 | 7.84 | 29.9 | 4.61 | 28.5 | -0.12 | 2.88 | 5.73 |
| CCN1CCC(CC(=O)Nc2n[nH]c3nnc(-c4cccc(F)c4F)cc23)CC1 | 0.83 | 3.37 | 3.76 | 1.54 | 1.09 | 2.53 | 1.16 | 0.54 | 1.15 | -1.69 |
| COc1cc(N2CCN(C(C)C)CC2)ccc1Nc1nc(Nc2ccc(F)cc2C(N)=O)c2cc[nH]c2n1 | 42.4 | 1.9 | 3.73 | 1.88 | 5.02 | 4.84 | 31.2 | -0.63 | -0.07 | 1.42 |
| N#Cc1c(NC(=O)CN2CCOCC2)sc2c1CCCC2 | -0.41 | 3.64 | 3.64 | -0.4 | 3.55 | 0.26 | 6.1 | 0.98 | 3.11 | 6.19 |

| SMILES | inhibition [1] [%] | inhibition [2] [%] | inhibition [3] [%] | inhibition [4] [%] | inhibition [5] [%] | inhibition [6] [%] | inhibition [7] [%] | inhibition [8] [%] | inhibition [9] [%] | inhibition [10] [%] |
| --- | --- | --- | --- | --- | --- | --- | --- | --- | --- | --- |
| COc1ccc(-c2nn3ncccc3c2-c2ccnc(Nc3ccc4c(c3)OCCO4)n2)cc1 | 8.45 | 5.51 | 39.5 | 0.12 | 8.65 | 12 | 67.5 | 0.65 | 3.53 | -0.27 |
| COC(=O)Nc1nc2ccc(S(=O)(=O)c3ccc(NC(=O)Nc4cc(C(F)(F)F)ccc4F)cc3)cc2[nH]1 | -1.71 | 1.71 | 3.18 | 6.6 | 5.12 | 2.94 | 2.51 | 1.86 | 0.94 | 2.8 |
| CCCN(CCS(C)(=O)=O)Cc1ccc(-c2ccc3ncnc(Nc4ccc(OCc5cccc(F)c5)c(Cl)c4)c3c2)o1 | -0.23 | 1.35 | 4 | 0.94 | 3.89 | 4.08 | 7.54 | -0.01 | 0.03 | 1.98 |
| c1ccc(COc2ccc(Nc3ncnc4ccc(-c5ccco5)cc34)cc2)cc1 | 2.06 | 1.56 | 3.68 | -1 | 2.02 | 1.6 | 2.35 | 0.63 | 1.73 | 0.39 |
| NS(=O)(=O)c1ccc(N/N=C2\C(=O)Nc3ccc4ncccc4c32)cc1 | 36.8 | 8.45 | 60 | 6.88 | 25.3 | 5.86 | 31.9 | 1.8 | 13 | 1.66 |
| Cc1cccc(Nc2ncc(-c3ccccc3)o2)c1 | -3.9 | 3.13 | 6.39 | 4.13 | 6.25 | 2.06 | 0.15 | 0.69 | 1.31 | 1.12 |
| CCc1nn2ncccc2c1-c1ccnc(NC2CC2)n1 | -2.77 | 1.77 | 3.32 | 3.6 | 5.18 | -0.52 | 1.65 | 0.24 | 0.76 | 0.85 |
| COc1ccc2[nH]c3c4[nH]c5ccc(OC)cc5c4c4c(c3c2c1)C(=O)NC4=O | 40 | 6.14 | 36.5 | -2.69 | 16.6 | 6.37 | 19.6 | 0.07 | 8.32 | 4.3 |
| Cc1ccc(O)cc1Nc1ccnc2cc(-c3ccccn3)ccc12 | -6.05 | 12.5 | 61.8 | 19.8 | 69.2 | 52.5 | 96.9 | 4.79 | 34.5 | 14.5 |
| c1ccc(-c2nc3n(c2-c2ccc4c(c2)OCO4)CCC3)nc1 | -5.46 | 0.54 | 3.25 | -1.29 | 1 | 0.9 | 2.26 | -0.42 | -1.35 | 1.01 |
| CCn1c(-c2nonc2N)nc2ccccc21 | 0.96 | 1.38 | 3.02 | -0.5 | 3.8 | 4.51 | 3.44 | 1.6 | 2.63 | 2.25 |
| CCn1cc(-c2ccnc3[nH]ccc23)c(-c2cccc(NC(=O)Nc3ccc(OCc4ccccc4)cc3)c2)n1 | 0.9 | 2.54 | 18.7 | 1.09 | -0.27 | 3.04 | 16.2 | 0.34 | 3.3 | -0.47 |
| CNC(=O)c1cncc(/C=C/c2ccccc2Cl)c1 | -0.52 | 3.84 | 4.55 | 1.47 | 8.42 | 0.17 | 10 | 1.39 | 2.01 | 0.04 |
| NC(=O)c1sc(-n2cnc3ccc(C(F)(F)F)cc32)cc1OCc1ccccc1Br | -3.8 | 2.51 | 3.45 | 1.05 | 2.91 | 3.76 | 5.16 | -0.59 | -2.44 | 4.79 |
| CC1=C(C(=O)Nc2cc(Cl)c3[nH]ncc3c2)C(c2ccc(C(F)(F)F)cc2)CC(=O)N1 (stereo not given) | -2.18 | 4.37 | 33.2 | 0.59 | 4.11 | 5.88 | 10.3 | -0.51 | 0.33 | 4.43 |
| CCn1c(-c2nonc2N)nc2c(C#CC(C)(C)O)nc(OC[C@H](N)c3ccccc3)cc21 | -3 | 3.73 | 2.85 | 3.88 | 5.18 | 2.66 | 2.72 | 0.09 | 0.56 | -1.53 |
